This note sets out measurements from paper PMC4336329 (PLoS ONE, 2015).

Each structure is given as a SMILES string. Among all 310,000 compounds or so, about 14,000 (4.5%) showed an effect of 50% or more. The effect is printed as a negative number. The full list was thinned out, with strong results kept by preference.
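Note: peak tail current of the secondary pulse compared with the same well before compound.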

Sequence of human ether-à-go-go-related gene (hERG) potassium channel (Q12809 whole entry, looked up): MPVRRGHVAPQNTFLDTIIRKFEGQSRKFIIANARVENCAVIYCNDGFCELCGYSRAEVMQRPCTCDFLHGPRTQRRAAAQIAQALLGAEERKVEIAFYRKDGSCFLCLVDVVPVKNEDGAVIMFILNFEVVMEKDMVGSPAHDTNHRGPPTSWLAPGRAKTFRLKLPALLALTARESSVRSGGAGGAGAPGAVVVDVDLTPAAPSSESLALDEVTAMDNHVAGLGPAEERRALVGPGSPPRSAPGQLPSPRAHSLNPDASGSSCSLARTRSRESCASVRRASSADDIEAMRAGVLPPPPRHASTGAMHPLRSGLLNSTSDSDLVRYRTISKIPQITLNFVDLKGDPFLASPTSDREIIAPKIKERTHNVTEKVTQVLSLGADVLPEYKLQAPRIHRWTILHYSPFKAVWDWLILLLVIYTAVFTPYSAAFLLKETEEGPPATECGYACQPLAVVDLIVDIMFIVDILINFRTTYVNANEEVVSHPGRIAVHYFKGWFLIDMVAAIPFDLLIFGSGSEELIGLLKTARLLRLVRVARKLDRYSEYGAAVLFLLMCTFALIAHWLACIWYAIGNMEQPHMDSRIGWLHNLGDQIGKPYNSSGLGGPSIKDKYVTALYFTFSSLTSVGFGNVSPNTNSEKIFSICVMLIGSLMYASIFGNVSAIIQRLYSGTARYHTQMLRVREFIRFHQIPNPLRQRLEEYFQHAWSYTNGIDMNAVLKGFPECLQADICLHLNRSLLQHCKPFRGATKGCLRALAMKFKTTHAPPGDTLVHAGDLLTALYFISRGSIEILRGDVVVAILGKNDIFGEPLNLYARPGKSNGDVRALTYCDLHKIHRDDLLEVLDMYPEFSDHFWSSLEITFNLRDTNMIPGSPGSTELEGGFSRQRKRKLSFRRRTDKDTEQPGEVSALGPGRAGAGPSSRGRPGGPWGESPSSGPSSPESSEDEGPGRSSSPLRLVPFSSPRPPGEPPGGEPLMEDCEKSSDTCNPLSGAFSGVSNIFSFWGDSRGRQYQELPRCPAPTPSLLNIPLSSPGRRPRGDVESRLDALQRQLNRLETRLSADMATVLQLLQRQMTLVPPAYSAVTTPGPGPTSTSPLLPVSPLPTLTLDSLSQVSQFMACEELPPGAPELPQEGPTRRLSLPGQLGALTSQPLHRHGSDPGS

This assay addresses human ether-à-go-go-related gene (hERG) potassium channel (human, UniProt Q12809). The assay can be described thus: primary screen, population patch clamp on CHO cells stably expressing hERG; higher = less effect of the substance.
With `CCOC(=O)c1ccc(N2C(=O)C3CC=C(C)CC3C2=O)cc1` (stereo not drawn), the “hERG current change (%, negative = inhibition) at 10uM” value is on record as 7.74%. In the case of `Cc1ccc(C2CC(=O)N(c3ccc(F)cc3)C3=C2C(=O)CCC3)cc1` (stereo not drawn) it was 0.885%. Under `CCCCc1nnc(NC(=O)CSCc2cc(=O)n3cc(C)sc3n2)s1` stands 5.31%; under `CC(C)c1cccc(C(C)C)c1NC(=O)CN1C(=O)NC2(CCCC2)C1=O`, 14.8%. Regarding `O=C(N/N=C/c1cccc([N+](=O)[O-])c1)C(=O)N1CCCCCC1`, the “hERG current change (%, negative = inhibition) at 10uM” value was -52.5%. Under `O=C(NCCCn1ccnc1)/C(=C/c1ccco1)NC(=O)c1ccco1` stands -45.6%.

Turning to `COCCNC(=O)c1ccc(CN2CCC(Cc3ccccc3)CC2)cc1`, the “hERG current change (%, negative = inhibition) at 10uM” value was -11.6%. As for `CN(CC(=O)NCC(=O)Nc1ccc(F)cc1)C1CCS(=O)(=O)C1` (stereo not drawn), the “hERG current change (%, negative = inhibition) at 10uM” value is listed as 13.3%.

Regarding `CN(C)S(=O)(=O)c1cccc(C(=O)NC2CCSc3ccccc32)c1` (stereo not drawn), the “hERG current change (%, negative = inhibition) at 10uM” value is -5.74%. In the case of `CC(C(=O)N(C)Cc1ccccc1)N1CCN(C/C=C/c2ccccc2)CC1` (stereo not drawn) it was -78.9%. In the case of `COC(=O)c1ccc(Nc2cc(C)nc3ccc(C)cc23)cc1.Cl` it was -55.6%; in that of `Cc1ccccc1-[n+]1c(-c2ccccc2)cc(-c2ccccc2)cc1-c1ccccc1.[O-][Cl+3]([O-])([O-])[O-]`, -76.3%. In the case of `[N-]=[N+]=NC[C@H](c1ccccc1)N1CCN(Cc2ccccc2)CCC1=O` it was -0.754%; in that of `C=CCN(Cc1nc(-c2ccccc2)no1)C(=O)c1ccoc1C`, -4.69%. On to `O=C(O)C(=O)O.Oc1ccccc1CN1CCN(C(c2ccccc2)c2ccccc2)CC1`, for which the “hERG current change (%, negative = inhibition) at 10uM” value was 17%. In the case of `CCOc1ccc2nc(N3CCOCC3)nc(C)c2c1` it was 3.2%. Under `Cc1cc(C)c2c(N)c3ccccc3nc2n1` stands -53.9%; under `COc1ccc(OC)c(CNCc2ccc3c(c2)OCO3)c1.O=C(O)C(=O)O`, -4.43%; under `Cc1cc(-c2ccccc2)nc(N/N=C/c2ccco2)n1`, -0.804%.

For `O=S(=O)(c1ccccc1Cl)N1CCCC1c1nc(-c2cccc(Cl)c2)no1` (stereo not drawn), the “hERG current change (%, negative = inhibition) at 10uM” value was -9.49%. As to `Cc1c(Cl)cccc1NC(=S)N(Cc1ccco1)C(C)c1ccccn1` (stereo not drawn), the “hERG current change (%, negative = inhibition) at 10uM” value is -11%. In the case of `O=C(c1ccc(Br)c([N+](=O)[O-])c1)N1CCN(Cc2ccccc2)CC1` it was -61.2%. In the case of `COc1ccc(-n2c(CN3CCN(c4ccc(F)cc4)CC3)nc3ccc([N+](=O)[O-])cc3c2=O)c(OC)c1` it was -44.6%; in that of `O=C(Nc1cccc(-n2cccn2)c1)C1CCCN(Cc2ccccc2F)C1` (stereo not drawn), -30.4%; in that of `COc1ccc(CCNC(=O)C2CCN(C(=O)c3ccc(F)cc3)CC2)cc1`, 10.2%. As for `CCc1ccc(S(=O)(=O)NC2CC(C)(C)NC(C)(C)C2)cc1`, the “hERG current change (%, negative = inhibition) at 10uM” value is 5.09%. In the case of `Cc1occc1C(=O)n1nnc2ccccc21` it was -7.48%; in that of `Cn1c(C(=O)NCCN2CCCCCC2)cc2c(=O)n(C)c3ccccc3c21`, -13.4%. Under `CCOC(=O)N1CCN(C(=O)/C(=C\c2cccs2)NC(=O)c2cccs2)CC1` stands -71.8%. Under `CCN(CC(=O)Nc1ccc(NC(C)=O)cc1)C(=O)c1cccc2ccccc12` stands 1.23%; under `CCN(CC)CCN1CCn2c3c(c4cc(C)ccc42)CCCC31.Cl` (stereo not drawn), -76.3%.

`O=C(N/C(=C/c1ccccc1Cl)C(=O)N1CCCC1)c1ccccc1`: the “hERG current change (%, negative = inhibition) at 10uM” value worked out at -5.15%.

With `CCC(C)NC(=O)C1CCN(S(=O)(=O)c2cc([N+](=O)[O-])ccc2Cl)CC1` (stereo not drawn), the “hERG current change (%, negative = inhibition) at 10uM” value was found to be -0.184%.

On to `Cc1cc(N2CCN(c3cccc(C(F)(F)F)c3)CC2)n2ncnc2n1`, for which the “hERG current change (%, negative = inhibition) at 10uM” value is listed as -37%. In the case of `O=C(Nc1ccccc1N1CCCC1)c1cccnc1` it was -0.385%; in that of `O=C(CCS(=O)(=O)c1cccc2nonc12)NCCc1ccccc1Cl`, -7.38%. In the case of `O=C(Cc1ccc(Br)cc1)OCC(=O)c1ccc2c(c1)OCCO2` it was 13.1%; in that of `COc1ccc(-c2cc(NCCc3ccncc3)n3ncnc3n2)cc1`, -55.8%. In the case of `CCOCCCNC(=O)C1CCN(Cc2ccc(OCc3ccccc3)c(OC)c2)CC1.O=C(O)C(=O)O` it was -43.3%; in that of `CCOC(=O)N1CCN(C(=O)C2CCN(C(=O)c3ccc([N+](=O)[O-])cc3)CC2)CC1`, -72%; in that of `O=C(CSc1nnc(-c2ccccc2)n1-c1ccccc1)NCc1ccco1`, 1.47%. With `COc1ccc2cc(C(c3nnnn3Cc3ccc(F)cc3)N3CCCCCC3)c(=O)[nH]c2c1` (stereo not drawn), the “hERG current change (%, negative = inhibition) at 10uM” value is recorded as -23.3%. In the case of `CCn1cc(S(=O)(=O)NCc2ccccc2Br)cn1` it was -1.6%. Take `OCC1(Cc2ccc(F)cc2)CCCN(Cc2ccc(F)cc2Cl)C1` (stereo not drawn): the “hERG current change (%, negative = inhibition) at 10uM” value is -2.59%. Under `O=C(CSc1nnc2ccc(-c3cccnc3)nn12)Nc1ccc(F)cc1` stands -63%. In the case of `COc1ccc(N2CC(C(=O)N[C@@H](C)C(=O)NC3CCCC3)CC2=O)cc1` (stereo partly drawn) it was 15.7%; in that of `Cc1cc(C)nc(/N=C(\N)Nc2ccc(S(=O)(=O)Nc3nc(C)cc(C)n3)cc2)n1.Cl`, 38%. In the case of `Cc1c(NS(=O)(=O)c2cccc(C(=O)NCc3ccncc3)c2)c(=O)n(-c2ccccc2)n1C` it was 6.38%; in that of `COc1ccc(CN2CCN(c3ccccc3OC)CC2)c(OC)c1.O=C(O)C(=O)O`, -64.2%; in that of `Cc1cc(NC(=O)COC(=O)C(C)Oc2ccc(Cl)cc2Cl)no1` (stereo not drawn), 12.2%.

Turning to `CCOC(=O)c1sc(NC(=O)CCCn2nc([N+](=O)[O-])c(Cl)c2C)c(C(=O)OCC)c1C`, the “hERG current change (%, negative = inhibition) at 10uM” value is on record as -3.72%. Take `Cc1ccccc1C1c2[nH]c3ccccc3c2CCN1Cc1cccn1-c1ncccn1` (stereo not drawn): the “hERG current change (%, negative = inhibition) at 10uM” value is listed as -46.3%.

In the case of `CC(OC(=O)CCCC(=O)Nc1ccc(F)cc1)C(=O)c1ccccc1` (stereo not drawn), the “hERG current change (%, negative = inhibition) at 10uM” value is recorded as -5.79%.

As for `COc1ccc(NC(=O)C2CCCN(S(=O)(=O)c3ccc4c(c3)CC(C)N4C(C)=O)C2)cc1` (stereo not drawn), the “hERG current change (%, negative = inhibition) at 10uM” value amounted to 24.3%. Under `CCCCS(=O)(=O)Nc1ccc(C(=O)NCC2CCCO2)cc1` (stereo not drawn) stands -4.69%; under `COc1ccc(NC(=O)CCNS(=O)(=O)c2ccc3c(c2)c(=O)n(C)c(=O)n3C)cc1`, -2.03%; under `COc1ccc(C)cc1NC(=O)c1ccc(S(=O)(=O)N2CCOCC2)cc1`, 2.48%.

For the compound `CC(Oc1ccc2c(-c3ccccc3)cc(=O)oc2c1)C(=O)NCc1ccccn1` (stereo not drawn), the “hERG current change (%, negative = inhibition) at 10uM” value was -50.9%. Under `Cc1ccc(S(=O)(=O)Nc2cc(C)c(O)c(Sc3n[nH]c(C)n3)c2)cc1` stands 2.79%; under `O=C(CCN1C(=O)/C(=C/c2ccc(F)cc2)SC1=S)NC1C=CS(=O)(=O)C1` (stereo not drawn), -15.2%; under `Nc1nc(Cl)cc(Oc2ccc(Cl)cc2)n1`, 9.29%. Turning to `CCNC(=O)C1CC(=O)N(c2ccc(Br)cc2)C1` (stereo not drawn), the “hERG current change (%, negative = inhibition) at 10uM” value is on record as 2.64%.

With `CN(C)c1cc(N)c2c(n1)CCC2.O=C(O)c1cncc(O)c1`, the “hERG current change (%, negative = inhibition) at 10uM” value is recorded as -10.8%.

Consider `O=C(c1ccccc1C(=O)N1CCN(c2ccccc2F)CC1)N1CCN(c2ccccc2F)CC1`, for which the “hERG current change (%, negative = inhibition) at 10uM” value is listed as -31%.

As for `CC1CCC(NC(=O)CCS(=O)(=O)c2ccc3c(c2)oc(=O)n3C)CC1` (stereo not drawn), the “hERG current change (%, negative = inhibition) at 10uM” value was found to be 5.15%. Regarding `Cc1ccc(-c2noc(CCC(=O)NCCN3CCN(Cc4ccccc4)CC3)n2)cc1`, the “hERG current change (%, negative = inhibition) at 10uM” value is on record as -49%. Under `N#Cc1cnn2c(-c3cccc(C(F)(F)F)c3)ccnc12` stands -52.8%; under `Cc1ccc(S(=O)(=O)NCC(c2ccc3c(c2)OCO3)N2CCOCC2)cc1` (stereo not drawn), -8.63%; under `O=C(CN1C(=O)NC2(CCCCCC2)C1=O)Nc1ccc2c(c1)CCC2`, -5.72%. Under `Nc1ccc(C(=O)N/N=C2\CCCc3c2[nH]c2ccccc32)cc1` stands 16.2%. Under `O=C(Nc1ccc2c(c1)OCO2)c1ccccc1SCC(=O)N1CCCC1` stands 5.23%; under `Cc1ccccc1NC(=O)Cn1c(=O)sc2ccccc21`, -0.661%; under `COc1ccc(C2c3ccc(O)cc3Oc3ncn4nc(-c5ccncc5)nc4c32)cc1OC` (stereo not drawn), 5.39%. Turning to `O=C1CC(c2ccccc2)n2nc(NC(=O)C3CCCO3)nc2N1` (stereo not drawn), the “hERG current change (%, negative = inhibition) at 10uM” value was -10%. In the case of `CCN(CC)c1ccc(C(=O)OCC(=O)Nc2cccc(S(=O)(=O)NC3=NCCCCC3)c2)cc1` it was 7.02%; in that of `CCOC(=O)c1ccc(NC(=S)NCCCN2CCN(C3CCCCC3)CC2)cc1`, -53.7%; in that of `O=C(Nc1cccnc1)c1cnn2c(C(F)F)cc(C3CC3)nc12`, -57.6%. Under `Cc1ccccc1/C=C1\SC(=S)N(/N=C/c2cc([N+](=O)[O-])ccc2O)C1=O` stands 8.13%.

Take `CC(=O)Nc1cccc(OCC(=O)NS(=O)(=O)c2ccc(C)cc2)c1`: the “hERG current change (%, negative = inhibition) at 10uM” value is 1.18%. Under `Fc1cnc(N/N=C/c2ccc(-c3ccc(Br)cc3)o2)nc1N1CCOCC1` stands -15.8%; under `COc1ccccc1C(=O)N/C(=C/c1ccc(Br)cc1)C(=O)NCCCn1ccnc1`, -87%; under `C[n+]1c(-c2ccccc2)cc(-c2ccc(O)cc2)cc1-c1ccccc1.[O-][Cl+3]([O-])([O-])[O-]`, -61.4%. In the case of `COc1ccc(OCc2nnc(SCC(=O)NCc3ccco3)o2)cc1` it was -14.4%; in that of `CCOc1cc(CNc2ncc(-c3ccc(OC)cc3)n2C)ccc1O.O=C(O)C(=O)O`, -48.3%.
